High-throughput results as filed in PubChem BioAssay.
HP1b chromo inh: blocks HP1-beta chromodomain binding to methylated histone tails; actives 0.56% (n = 390,000); AID 540317; AlphaScreen HP1-beta / biotin-H3K9me3 peptide binding; Potency, µM (highest dose often 114 µM), usual class: inhibitors; P83916; further: nearly all actives have a fitted effect of over 70% in size
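AlphaScreen: HP1-beta (50 nM) preformed 30 min with biotin-H3(1-18)K9me3 peptide (50 nM) in PBS pH 7.4, 0.01% Tween-20. Compound added for 30 min at RT, then streptavidin donor/nickel chelate acceptor beads (10 ug/mL) for 30 min.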
Sfp PPTase inh: Sfp phosphopantetheinyl transferase inhibition; Q9F4F7; Biochemical Sfp PPTase activity, qHTS; actives 3.5% (n = 310,000); Potency, µM, actives largely listed as inhibitors; AID 1490;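 further: the enzyme is Sfp with the accession as filed and its product quenches rhodamine fluorescence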
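After 15 min at room temperature with compound, 15 nM Sfp received 5 uM rhodamine-CoA plus 12.5 uM BHQ-2-ybbR (50 mM Hepes pH 7.6, 10 mM MgCl2). Rate came from the fluorescence difference over 30 min, ex 525/em 598 nm.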
G9a block: G9a (human) methyltransferase inhibition; Q96KQ7; G9a H3K9 monomethylation, AlphaScreen, 2 h; Potency, µM (titrated, usually from 102 µM), usual class: inhibitors; actives 8.8% (n = 350,000); AID 504332; further: nearly all actives have a fitted effect of over 75% in size
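Readings reflect AlphaScreen signal from monomethyl-H3K9 antibody detection. HMT at 20 nM; substrate b-H3K9 500 nM; cofactor SAM 20 uM; 2 h RT reaction; compounds tested as titrations in qHTS with 15 min preincubation.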
BAZ2B block: inhibitors of human BAZ2B bromodomain; Potency, µM (top dose mostly 114 µM), actives largely listed as inhibitors; Q9UIF8; AlphaScreen BAZ2B-H3K14Ac peptide displacement; actives 4.4% (n = 360,000); further: nearly all actives have a fitted effect of over 60% in size
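AlphaScreen luminescence quantifies BAZ2B engagement of H3K14Ac peptide; the protein and biotinylated peptide are both at 50 nM final, buffer PBS pH 7.4 with 0.01% Tween-20, all steps at room temperature.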
JMJD2A Tudor: inhibitors of human JMJD2A Tudor domain | O75164 | AlphaScreen JMJD2A-Tudor / H3K4me3 peptide binding | actives 4.4% (n = 390,000) | Potency, µM (top dose mostly 114 µM), hits mostly inhibitors; further: nearly all actives have a fitted effect of over 50% in size
Hits are given with their value; 0 = inactive; ? = inconclusive; - = not tested or not shown; [ ] = dose if it differs, or a comment. Compounds with a hit are over-represented: about 12% of the library has one in this group of screens. The call rests on the fitted dose curve; in most records, active means well fitted curve in the direction sought with a large enough effect; inconclusive means small, poorly fitted or top-dose-only effect, or another doubt; inactive means no such curve, though single readings can be large; an effect the other way counts as inactive or inconclusive.

SMILES | HP1b chromo inh | Sfp PPTase inh | G9a block | BAZ2B block | JMJD2A Tudor
Cc1cc(C)c(NC(=O)/C(=C/c2ccco2)c2ccccc2)c(C)c1 | 0 | 35µM | 45µM | 0 | 0
Cc1onc(-c2c(Cl)cccc2Cl)c1C(=O)Nc1ccc(C(N)=O)cc1 | 0 | 0 | 0 | 0 | 0
Cc1ccc(O)c(NS(=O)(=O)c2cccc3nsnc23)c1 | ? | 0 | 0[2.33 µM] | 45µM | ?
O=C(CC12CC3CC(C1)CC(CC(=O)NC1=NCCS1)(C3)C2)NC1=NCCS1 | 0 | 0 | 0 | 0 | 0
COC(=O)c1c(C)oc2ccc(N(C(=O)c3ccncc3)S(=O)(=O)c3ccc(C)cc3)cc12 | 0 | 0 | 0[2.33 µM] | 0 | 0
O=C(COC(=O)c1cc(Br)ccc1O)Nc1cc(S(=O)(=O)N2CCCC2)ccc1Cl | 0 | 56µM | 0 | - | 0
Cc1ccc(C(=O)NCC(c2ccco2)N2CCc3ccccc32)cc1 (stereo unspecified) | 0 | - | 50µM | ? | ?
Cc1cc(/C=C(/C#N)c2nc3ccccc3[nH]2)c(C)n1-c1cccc([N+](=O)[O-])c1 | 0 | 0 | 11µM | ? | 89µM
COc1ccccc1C(=O)Nc1ccc2[nH]ncc2c1 | 0 | 0 | - | 0 | 0
Cc1ccc(-c2nc3ccccc3c(=O)n2Cc2ccccc2)cc1 | 0 | 0 | 0 | 0 | 0
COc1cc(CN2CCN(Cc3c[nH]c4ccccc34)CC2CCO)cc(OC)c1 (stereo unspecified) | 0 | 0 | - | 0 | 0
CC1(C(=O)CSc2n[nH]c(-c3ccccc3Cl)n2)CCC(=O)O1 (stereo unspecified) | - | 50µM | 10µM | ? | -
O=C(CCN1C(=O)/C(=C\C=C\c2ccccc2)SC1=S)Nc1ccc(C(=O)O)cc1 | 50µM | ? | 32µM | 16µM | 22µM
Cc1cccc(C)c1NC(=O)NCCc1c[nH]c2ccccc12 | 0 | - | 0 | ? | 0
O=C(O)CC1SC(=Nc2ccc(O)cc2)NC1=O (stereo unspecified) | 0 | 0 | 0 | 0 | 0
O=C(Nc1cccc(Br)c1)c1cc(=O)c2ccccc2o1 | 0 | 0 | 0 | 0 | 0
COc1ccc(S(=O)(=O)N2CCN(Cc3ccc4c(c3)OCO4)CC2)cc1 | 0 | 0 | 0 | ? | 0
O=C1/C(=C/c2cccc(F)c2)SC(=S)N1NS(=O)(=O)c1ccccc1 | 0 | 0 | 0[12.7 µM] | ? | 0
Cc1ccc(S(=O)(=O)N(C)C)cc1NC(=O)COC(=O)COc1ccc2c(c1)CCC2 | 0 | - | ? | 0 | 0
Cc1ccc2[nH]c(=O)c(CN(Cc3ccco3)Cc3nnnn3Cc3ccco3)cc2c1 | 0 | - | - | - | 0
CSCc1nc2sc(C(=O)Nc3nc(C)cs3)c(C)c2c(=O)[nH]1 | 0 | 0 | 44.7µM | ? | 0
Cc1n[nH]c(=O)c2c(NC(=O)COC(=O)/C=C/c3cccc(C(F)(F)F)c3)oc(C)c12 | 0 | - | 10µM | 0 | 0
Cc1ccc(CN(C(=O)c2ccco2)C(C(=O)NC2CCCC2)c2ccc(N3CCOCC3)cc2)cc1 (stereo unspecified) | 0 | 0 | 28µM | 0 | 0
Cc1ccc(Nc2nc3ccccc3s2)cc1 | 0 | 0 | 0 | 0 | 0
O=C(N/N=C\c1ccc([N+](=O)[O-])s1)C1COc2ccccc2O1 (stereo unspecified) | 0 | 0 | 0 | 0 | ?
SMILES | HP1b chromo inh | Sfp PPTase inh | G9a block | BAZ2B block | JMJD2A Tudor
Cc1[nH]n(C(N)=S)c(=O)c1N=Nc1cccc(Cl)c1 | 0 | 0 | 39.8µM | 0 | 0
Cc1oc2ncnc(N3CCCCC3)c2c1C(=O)N1CCN(c2ccc(Cl)cc2)CC1 | 0 | - | 0 | 0 | 0
COc1ccc(Sc2nc(-c3ccccn3)ncc2OC)cc1 | 0 | 0 | 0 | 28.2µM | ?
COc1ccc(Cn2c(=S)[nH]c3ccccc32)cc1 | 0 | 0 | 1.78µM | 0 | 0
C#CCOCCOCCOCCNc1nc(N2CCOCC2)nc(N2CCN(C(=O)[C@H](CCCCN)n3cc(CCC(=O)O)nn3)CC2)n1 | 0 | - | - | - | 0
COc1ccc(S(=O)(=O)NCC(=O)Nc2ccc3c(c2)OCCO3)cc1OC | 0 | 0 | 50µM | 0 | 0
CS(=O)(=O)N1CCN(C2Cc3ccccc3C2)CC1 | 0 | 0 | 0 | 0 | 0
O=C(O)CCCCCNC(=O)c1ccc(C(=O)NCCCCCC(=O)O)cc1 | 0 | 0 | 0 | 0 | 0
Cc1snc2sc(C(=O)c3ccc(F)cc3)c(N)c12 | 0 | 40µM | - | 0 | 0
Cc1ccc(NC(=O)CCCN2C(=O)NC(C)(C)C2=O)cc1 | 0 | - | 0[12.7 µM] | 0 | 0
Cc1cc(OCCCCCNCCO)ccc1Cl | 0 | 0 | 0 | 0 | 0
CCN(CC)S(=O)(=O)c1cccc(NC(=O)CN(C)Cc2cccc(OC)c2)c1 | 22µM | 89µM | 0[12.7 µM] | 50µM | 1.6µM
CC(C)(C)NC(=O)C(c1ccncc1)N(Cc1ccc(F)cc1)C(=O)c1ccc(-c2ccccc2)[nH]1 (stereo unspecified) | 0 | 0 | 28µM | ? | ?
CC(=O)N(C)c1ccc(C=C2C=Cc3ccccc32)cc1 | ? | - | - | - | 79µM
O=C1[C@@H]2C(Cc3ccc(O)cc3)NC3(C(=O)Nc4ccc(F)cc43)[C@@H]2C(=O)N1c1ccccc1 (stereo partly specified) | 0 | 0 | 79µM | 0 | 79µM
COCC(=O)N1CCC2(CCCN(Cc3ccccc3)C2)CC1 | - | 0 | 0[12.7 µM] | - | -
COc1cc(/C=N/NC(=O)c2ccc3c(c2)OCCO3)cc(Br)c1O | 0 | 0 | 0 | 0 | 0
Cn1c(CCCNC(=O)c2ccccc2)nc2ccccc21 | 0 | 0 | 0 | 0 | 0
O=C(Nc1nc(-c2ccco2)c(-c2ccco2)s1)C1CC(=O)N(c2ccc3c(c2)OCCO3)C1 (stereo unspecified) | 0 | 10µM | ? | 11µM | 25µM
CC(C)(C)OC(=O)N(c1cccc2cccnc12)S(=O)(=O)c1ccccc1Br | 0 | - | - | - | 0
COc1ccc(CC(=O)Nc2c(C(=O)N3CCN(c4ccccc4)CC3)oc3ccccc23)cc1OC | 0 | 0 | 71µM | 0 | ?
Cc1[nH]n(-c2ccccc2)c(=O)c1C=Nc1cccc(F)c1 | 0 | 0 | 45µM | 0 | 0
CCOC(=O)[C@H]1[C@H]2COc3ccc(OC)cc3[C@@H]2N2C(=O)CN(CCc3c[nH]c4ccccc34)C(=O)[C@@]12C | 0 | - | 0[0.501 µM] | 0 | 0
Cc1sc2c3ccsc3ccc2[n+]1C | 0 | 3.55µM | ? | 100µM | 25.1µM
O=C(COc1nsnc1N1CCOCC1)Nc1ccc(Br)cc1 | 0 | 0 | 0 | 0 | 0
